Binding signal data for eight sequences are collected here from paper PMC7862700, “An all-to-all approach to the identification of sequence-specific readers for epigenetic DNA modifications on cytosine”.

Common to all, as to assay: DAPPL (digital affinity profiling via proximity ligation, sequencing); 10 mM Tris-HCl pH 7.5, 50 mM NaCl, 1 mM DTT, 4% glycerol, room temperature, 30 min; GST-TFs on glutathione beads, 16-mer random dsDNA library, 0.1% formaldehyde crosslink after washing; high values mean tight binding
Test [1] addresses T1, FEV (Homo sapiens, UniProt Q99581 1-238).
T1 sequence: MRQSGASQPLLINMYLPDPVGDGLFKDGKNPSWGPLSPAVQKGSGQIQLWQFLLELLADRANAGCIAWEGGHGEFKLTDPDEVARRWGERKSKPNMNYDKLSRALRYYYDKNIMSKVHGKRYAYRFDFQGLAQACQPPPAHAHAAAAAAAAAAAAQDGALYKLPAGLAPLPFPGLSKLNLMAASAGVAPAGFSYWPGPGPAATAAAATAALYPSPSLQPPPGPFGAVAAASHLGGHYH
The settings on record: protein: recombinant; tags: N-terminal GST; dsDNA, one strand shown. The method, boiled down:
(§1)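 Yeast served to express human transcription factors as GST fusions, which were then captured on glutathione beads and labelled with DNA barcodes. Pooled with a tag-only sample, they were incubated with 200 nmole of a 16-mer random double-stranded DNA library for 30 min at room temperature in Tris/NaCl/DTT/glycerol buffer, washed, crosslinked with 0.1% formaldehyde, ligated by proximity, amplified by PCR and sequenced. Dividing each hexamer's read frequency for a factor by its frequency for the tag-only sample gives the binding signal.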

The target of test [2] is ETV5 (Homo sapiens, UniProt P41161 1-510). The settings on record: protein: recombinant; tags: N-terminal GST; dsDNA, one strand shown. The method, boiled down: as §1
Sequence of ETV5 (P41161 whole entry): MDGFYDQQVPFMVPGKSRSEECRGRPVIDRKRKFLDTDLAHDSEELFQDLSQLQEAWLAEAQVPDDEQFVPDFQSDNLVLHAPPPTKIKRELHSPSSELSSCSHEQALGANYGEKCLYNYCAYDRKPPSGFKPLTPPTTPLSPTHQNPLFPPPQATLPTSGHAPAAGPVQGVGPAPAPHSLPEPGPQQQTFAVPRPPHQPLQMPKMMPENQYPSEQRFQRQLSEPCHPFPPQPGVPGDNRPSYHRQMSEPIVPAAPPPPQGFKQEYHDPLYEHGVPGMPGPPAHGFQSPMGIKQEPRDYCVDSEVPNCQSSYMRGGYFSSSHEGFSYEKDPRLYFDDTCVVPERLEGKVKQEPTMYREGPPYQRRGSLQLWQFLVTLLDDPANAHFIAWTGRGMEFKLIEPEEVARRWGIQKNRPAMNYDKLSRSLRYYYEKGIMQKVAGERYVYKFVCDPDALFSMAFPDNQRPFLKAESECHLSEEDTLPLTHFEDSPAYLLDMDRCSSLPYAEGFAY
Test [3] has as its target HSF1 (Homo sapiens, UniProt Q00613 1-529). The settings on record: protein: recombinant; tags: N-terminal GST; chain copies: 3; dsDNA, one strand shown. The method, boiled down: as §1
The target in test [4] is T2, SPIC (Homo sapiens, UniProt Q8N5J4 1-248).
T2 sequence: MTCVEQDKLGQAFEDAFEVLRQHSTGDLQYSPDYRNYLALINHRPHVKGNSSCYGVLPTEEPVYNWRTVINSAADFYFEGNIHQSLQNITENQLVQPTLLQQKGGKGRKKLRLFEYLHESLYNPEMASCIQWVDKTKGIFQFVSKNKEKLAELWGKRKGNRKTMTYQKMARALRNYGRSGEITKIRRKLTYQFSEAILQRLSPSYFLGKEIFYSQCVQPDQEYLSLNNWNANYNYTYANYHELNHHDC
The following applies: protein: recombinant; tags: N-terminal GST; dsDNA, one strand shown. The method, boiled down: as §1

In test [5] the target is ELF4 (Homo sapiens, UniProt Q99607 1-663). The following applies: protein: recombinant; tags: N-terminal GST; dsDNA, one strand shown. The method, boiled down:
as §1

The target of test [6] is T3, ELK4 (Homo sapiens, UniProt P28324-2 1-405).
T3 sequence: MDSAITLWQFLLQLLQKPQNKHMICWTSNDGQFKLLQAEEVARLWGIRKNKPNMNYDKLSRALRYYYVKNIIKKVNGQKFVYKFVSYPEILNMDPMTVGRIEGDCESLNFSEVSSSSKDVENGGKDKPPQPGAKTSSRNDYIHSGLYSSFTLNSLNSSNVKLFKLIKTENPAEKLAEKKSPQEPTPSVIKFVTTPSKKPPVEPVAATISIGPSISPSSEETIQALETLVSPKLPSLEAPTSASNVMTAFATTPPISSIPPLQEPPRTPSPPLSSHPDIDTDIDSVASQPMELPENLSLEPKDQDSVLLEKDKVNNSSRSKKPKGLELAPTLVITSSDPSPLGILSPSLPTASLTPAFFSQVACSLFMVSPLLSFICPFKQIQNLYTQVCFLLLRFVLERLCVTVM
The settings on record: protein: recombinant; tags: N-terminal GST; dsDNA, one strand shown. The method, boiled down:
as §1

The target of test [7] is T4, ETV2 (Homo sapiens, UniProt O00321 1-342).
T4 sequence: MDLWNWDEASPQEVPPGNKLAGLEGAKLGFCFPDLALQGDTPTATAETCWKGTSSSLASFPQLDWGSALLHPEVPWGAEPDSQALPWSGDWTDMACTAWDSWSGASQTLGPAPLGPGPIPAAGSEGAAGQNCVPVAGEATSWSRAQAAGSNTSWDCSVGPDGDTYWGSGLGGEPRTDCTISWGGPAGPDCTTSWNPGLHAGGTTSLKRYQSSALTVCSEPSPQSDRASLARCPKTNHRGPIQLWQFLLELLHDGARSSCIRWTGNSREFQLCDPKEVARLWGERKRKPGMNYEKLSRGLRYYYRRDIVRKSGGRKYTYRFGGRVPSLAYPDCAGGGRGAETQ
The settings on record: protein: recombinant; tags: N-terminal GST; dsDNA, one strand shown. The method, boiled down:
as §1

The target in test [8] is T5, ELF3 (Homo sapiens, UniProt P78545 1-371).
T5 sequence: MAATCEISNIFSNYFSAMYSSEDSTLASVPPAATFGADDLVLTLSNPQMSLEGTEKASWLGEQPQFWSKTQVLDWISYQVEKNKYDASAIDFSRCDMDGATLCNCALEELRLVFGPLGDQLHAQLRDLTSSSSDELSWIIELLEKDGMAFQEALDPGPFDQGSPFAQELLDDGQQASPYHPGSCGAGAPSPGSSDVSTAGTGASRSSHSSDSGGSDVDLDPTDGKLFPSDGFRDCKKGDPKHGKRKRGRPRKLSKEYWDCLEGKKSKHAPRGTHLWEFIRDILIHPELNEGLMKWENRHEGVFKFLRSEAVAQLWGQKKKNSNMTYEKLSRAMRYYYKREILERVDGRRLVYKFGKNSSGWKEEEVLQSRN
The following applies: protein: recombinant; tags: N-terminal GST; dsDNA, one strand shown. The method, boiled down:
as §1

Test [9] addresses CRX (Homo sapiens, UniProt O43186 1-299). The following applies: protein: recombinant; tags: N-terminal GST; dsDNA, one strand shown. The method, boiled down: as §1
Test [10] addresses ETV1 (Homo sapiens, UniProt P50549 1-477). The following applies: protein: recombinant; tags: N-terminal GST; dsDNA, one strand shown. The method, boiled down: as §1

Sequence of ELF4 (Q99607 whole entry): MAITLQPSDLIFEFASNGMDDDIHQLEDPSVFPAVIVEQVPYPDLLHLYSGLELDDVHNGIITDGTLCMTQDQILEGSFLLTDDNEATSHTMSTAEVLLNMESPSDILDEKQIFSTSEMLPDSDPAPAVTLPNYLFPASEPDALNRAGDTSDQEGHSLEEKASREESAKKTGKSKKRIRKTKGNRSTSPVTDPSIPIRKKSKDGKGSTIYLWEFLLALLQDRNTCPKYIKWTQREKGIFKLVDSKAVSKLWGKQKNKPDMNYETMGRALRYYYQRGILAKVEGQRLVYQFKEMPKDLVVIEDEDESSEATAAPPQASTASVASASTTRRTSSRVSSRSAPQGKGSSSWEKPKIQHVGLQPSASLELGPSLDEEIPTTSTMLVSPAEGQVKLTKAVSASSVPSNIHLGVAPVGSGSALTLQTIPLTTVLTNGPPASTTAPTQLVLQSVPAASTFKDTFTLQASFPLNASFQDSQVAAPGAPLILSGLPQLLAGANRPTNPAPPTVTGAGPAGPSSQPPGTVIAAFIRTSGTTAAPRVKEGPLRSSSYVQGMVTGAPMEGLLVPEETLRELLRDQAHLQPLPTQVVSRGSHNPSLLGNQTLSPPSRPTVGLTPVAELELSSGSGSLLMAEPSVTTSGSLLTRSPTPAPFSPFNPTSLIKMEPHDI
Sequence of ETV1 (P50549 whole entry): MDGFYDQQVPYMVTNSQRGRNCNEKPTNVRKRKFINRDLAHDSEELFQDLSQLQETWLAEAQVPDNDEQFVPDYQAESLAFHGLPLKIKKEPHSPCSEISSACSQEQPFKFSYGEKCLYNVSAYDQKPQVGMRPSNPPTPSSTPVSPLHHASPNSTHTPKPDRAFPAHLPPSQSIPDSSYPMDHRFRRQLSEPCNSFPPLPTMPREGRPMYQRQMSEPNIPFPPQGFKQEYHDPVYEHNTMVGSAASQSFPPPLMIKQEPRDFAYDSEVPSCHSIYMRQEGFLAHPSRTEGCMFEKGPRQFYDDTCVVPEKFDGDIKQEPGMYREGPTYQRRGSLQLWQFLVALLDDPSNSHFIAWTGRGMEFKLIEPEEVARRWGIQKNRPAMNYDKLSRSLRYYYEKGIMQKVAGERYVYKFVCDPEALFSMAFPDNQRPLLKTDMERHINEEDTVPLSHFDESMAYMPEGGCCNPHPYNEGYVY
Sequence of HSF1 (Q00613 whole entry): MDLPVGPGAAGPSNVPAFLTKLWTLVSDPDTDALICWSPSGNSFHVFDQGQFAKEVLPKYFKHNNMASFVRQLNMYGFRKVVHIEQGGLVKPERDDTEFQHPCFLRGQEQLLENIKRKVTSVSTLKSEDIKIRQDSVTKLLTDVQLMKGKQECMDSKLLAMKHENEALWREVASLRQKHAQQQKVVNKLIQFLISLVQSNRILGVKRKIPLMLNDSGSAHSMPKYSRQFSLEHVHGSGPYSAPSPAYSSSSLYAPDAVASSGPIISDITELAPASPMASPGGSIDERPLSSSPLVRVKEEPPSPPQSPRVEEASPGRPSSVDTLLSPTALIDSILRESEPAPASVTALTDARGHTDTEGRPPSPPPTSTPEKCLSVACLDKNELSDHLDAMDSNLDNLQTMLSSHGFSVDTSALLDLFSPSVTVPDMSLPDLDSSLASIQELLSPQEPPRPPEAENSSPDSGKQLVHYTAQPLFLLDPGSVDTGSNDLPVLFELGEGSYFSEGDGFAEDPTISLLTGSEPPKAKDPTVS
Sequence of CRX (O43186 whole entry): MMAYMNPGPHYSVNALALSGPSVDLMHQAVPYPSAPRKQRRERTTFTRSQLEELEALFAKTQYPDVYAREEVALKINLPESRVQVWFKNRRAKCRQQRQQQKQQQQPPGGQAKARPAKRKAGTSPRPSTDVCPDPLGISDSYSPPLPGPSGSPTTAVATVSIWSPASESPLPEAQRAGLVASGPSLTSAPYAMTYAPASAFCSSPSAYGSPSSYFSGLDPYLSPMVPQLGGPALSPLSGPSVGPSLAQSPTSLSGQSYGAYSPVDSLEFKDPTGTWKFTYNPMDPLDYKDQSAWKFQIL

As to CCCATT, the binding signal in test [1] was 1.28 fold enrichment (6-mer frequency, TF over GST control); in test [2], 1.38 fold enrichment (6-mer frequency, TF over GST control); in test [3] it was 1.15 fold enrichment (6-mer frequency, TF over GST control); in [4], 1.43 fold enrichment (6-mer frequency, TF over GST control); in test [5] it was 1.23 fold enrichment (6-mer frequency, TF over GST control); in test [6], 1.26 fold enrichment (6-mer frequency, TF over GST control). Also, the binding signal was 1.56 fold enrichment (6-mer frequency, TF over GST control) in test [7]; 1.22 fold enrichment (6-mer frequency, TF over GST control) in test [8]; 1.19 fold enrichment (6-mer frequency, TF over GST control) in test [9]; 1.25 fold enrichment (6-mer frequency, TF over GST control) in test [10].

For CTCAAC, the binding signal in test [1] is 1.32 fold enrichment (6-mer frequency, TF over GST control); in test [2], 1.3 fold enrichment (6-mer frequency, TF over GST control); in [3], 1.1 fold enrichment (6-mer frequency, TF over GST control); in [4] it was 1.36 fold enrichment (6-mer frequency, TF over GST control); in [5], 1.3 fold enrichment (6-mer frequency, TF over GST control); in test [6], 1.18 fold enrichment (6-mer frequency, TF over GST control). Moreover, the binding signal in test [7] is 1.29 fold enrichment (6-mer frequency, TF over GST control); in test [8] it was 1.19 fold enrichment (6-mer frequency, TF over GST control); in test [9], 1.13 fold enrichment (6-mer frequency, TF over GST control); in test [10] it was 1.24 fold enrichment (6-mer frequency, TF over GST control).

For the sequence GGGCCT, the binding signal was 1.11 fold enrichment (6-mer frequency, TF over GST control) in test [1]; 1.27 fold enrichment (6-mer frequency, TF over GST control) in [2]; 1.1 fold enrichment (6-mer frequency, TF over GST control) in [3]; 1.13 fold enrichment (6-mer frequency, TF over GST control) in [4]; 1.24 fold enrichment (6-mer frequency, TF over GST control) in test [5]; 1.3 fold enrichment (6-mer frequency, TF over GST control) in test [6]. In addition, the binding signal is 1.05 fold enrichment (6-mer frequency, TF over GST control) in test [7]; 1.19 fold enrichment (6-mer frequency, TF over GST control) in test [8]; 1.07 fold enrichment (6-mer frequency, TF over GST control) in [9]; 1.31 fold enrichment (6-mer frequency, TF over GST control) in [10].

Regarding TCTACT, the binding signal in test [1] was 1.39 fold enrichment (6-mer frequency, TF over GST control); in test [2] it was 1.39 fold enrichment (6-mer frequency, TF over GST control); in test [3], 1.51 fold enrichment (6-mer frequency, TF over GST control); in test [4] it was 1.51 fold enrichment (6-mer frequency, TF over GST control); in test [5], 1.34 fold enrichment (6-mer frequency, TF over GST control); in test [6] it was 1.27 fold enrichment (6-mer frequency, TF over GST control). Further, the binding signal in test [7] was 1.31 fold enrichment (6-mer frequency, TF over GST control); in test [8], 1.38 fold enrichment (6-mer frequency, TF over GST control); in test [9] it was 1.45 fold enrichment (6-mer frequency, TF over GST control); in [10], 1.47 fold enrichment (6-mer frequency, TF over GST control).

Take CTTCGC: the binding signal in test [1] was 1.41 fold enrichment (6-mer frequency, TF over GST control); in [2], 1.31 fold enrichment (6-mer frequency, TF over GST control); in [3], 1.63 fold enrichment (6-mer frequency, TF over GST control); in [4] it was 1.18 fold enrichment (6-mer frequency, TF over GST control); in test [5] it was 1.45 fold enrichment (6-mer frequency, TF over GST control); in test [6], 1.32 fold enrichment (6-mer frequency, TF over GST control). The binding signal was 1.62 fold enrichment (6-mer frequency, TF over GST control) in test [7]; 1.37 fold enrichment (6-mer frequency, TF over GST control) in [8]; 1.24 fold enrichment (6-mer frequency, TF over GST control) in [9]; 1.52 fold enrichment (6-mer frequency, TF over GST control) in test [10].

For AACATA, the binding signal was 1.2 fold enrichment (6-mer frequency, TF over GST control) in test [1]; 1.31 fold enrichment (6-mer frequency, TF over GST control) in [2]; 1.36 fold enrichment (6-mer frequency, TF over GST control) in test [3]; 1.37 fold enrichment (6-mer frequency, TF over GST control) in test [4]; 1.3 fold enrichment (6-mer frequency, TF over GST control) in [5]; 1.16 fold enrichment (6-mer frequency, TF over GST control) in test [6]. Further, the binding signal in [7] was 1.38 fold enrichment (6-mer frequency, TF over GST control); in test [8] it was 1.36 fold enrichment (6-mer frequency, TF over GST control); in [9], 1.3 fold enrichment (6-mer frequency, TF over GST control); in test [10] it was 1.21 fold enrichment (6-mer frequency, TF over GST control).

On to TTACTA, for which the binding signal in test [1] was 1.14 fold enrichment (6-mer frequency, TF over GST control); in test [2], 1.22 fold enrichment (6-mer frequency, TF over GST control); in [3] it was 1.79 fold enrichment (6-mer frequency, TF over GST control); in test [4], 1.38 fold enrichment (6-mer frequency, TF over GST control); in test [5], 1.3 fold enrichment (6-mer frequency, TF over GST control); in test [6], 1.32 fold enrichment (6-mer frequency, TF over GST control). Also, the binding signal is 1.34 fold enrichment (6-mer frequency, TF over GST control) in [7]; 1.25 fold enrichment (6-mer frequency, TF over GST control) in test [8]; 2.18 fold enrichment (6-mer frequency, TF over GST control) in [9]; 1.23 fold enrichment (6-mer frequency, TF over GST control) in test [10].

On to AATCTC, for which the binding signal was 1.23 fold enrichment (6-mer frequency, TF over GST control) in [1]; 1.37 fold enrichment (6-mer frequency, TF over GST control) in [2]; 2.13 fold enrichment (6-mer frequency, TF over GST control) in test [3]; 1.13 fold enrichment (6-mer frequency, TF over GST control) in test [4]; 1.25 fold enrichment (6-mer frequency, TF over GST control) in [5]; 1.22 fold enrichment (6-mer frequency, TF over GST control) in test [6]. Moreover, the binding signal in [7] was 1.26 fold enrichment (6-mer frequency, TF over GST control); in test [8], 1.27 fold enrichment (6-mer frequency, TF over GST control); in [9], 2.5 fold enrichment (6-mer frequency, TF over GST control); in [10] it was 1.34 fold enrichment (6-mer frequency, TF over GST control).
